Test results published in PubChem BioAssay AID720513 (Broad Institute, 2013).
In all, about 2,100 compounds went through this assay and about 480 (23%) were called active. Inconclusive results (about 5%) are left out.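 The calls were made as follows: active = fitted curve reaches 40% activation at or below the top valid concentration, in every replicate test; inconclusive = replicate tests disagree on the call; inactive = the rest, including activity in the opposite direction.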 These entries were drawn from the full list. Measured potencies and affinities stand elsewhere.

test: PGC1a acetylation increase, cellular AlphaLISA – cell-based, cherry-picked samples, set 6, dose response (AID 720513); conditions: U2OS PGC1a acetylation AlphaLISA, overnight, 0 = neutral, -100 = inhibitor control; series mostly up to 19.5 µM;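 also: cells made to overexpress flag tagged PGC1a plus GCN5 acetyltransferase by viral infection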

outcome, inactive:
O=C(NNS(=O)(=O)c1ccc(F)cc1)c1ccc(S(=O)(=O)N2CCCCC2)cc1, N#CC1(NC(=O)Cn2ncc(Cl)c(Cl)c2=O)CCCCC1, C#CCN(C[C@@H]1[C@@H](OC(=O)NCCCCCC)[C@@H](OC(=O)NCCCCCC)Cn2c(=O)ccc(=O)n21)S(=O)(=O)c1ccc(C)cc1, CO[C@H]1CN(C)C(=O)c2ccc(NS(=O)(=O)c3ccccc3)cc2OC[C@H](C)N(C(=O)NC(C)C)C[C@@H]1C, O=C(Nc1cc(S(=O)(=O)N2CCOCC2)ccc1Cl)c1cc([N+](=O)[O-])ccc1Cl, O=C(Cn1cc(C(F)(F)F)ccc1=O)Nc1cc(S(=O)(=O)N2CCOCC2)ccc1Cl, CCN(CC)c1ccc(S(=O)(=O)N2CCOCC2)cc1NC(=O)Cn1nc(C)c([N+](=O)[O-])c1C, CCN(CC)S(=O)(=O)c1ccc(C(=O)Nc2cc(S(=O)(=O)N3CCOCC3)ccc2O)cc1, Cc1nn(CCCC(=O)O)c(C)c1[N+](=O)[O-], CCC(=O)NC1(Cc2ccc(O)cc2)CCCCC1, COCCNC(=O)CN(C(=O)CCC(=O)Nc1ccccn1)c1ccc(OC)cc1, CCN(CC)CCNc1ccc(C)c2sc3ccc(O)cc3c(=O)c12, Cc1cccc(CCN(CC(=O)NC(C)(C)C)C(=O)c2csnn2)c1, Cc1ccc(S(=O)(=O)N(C)C[C@@H]2Oc3cc(C#Cc4ccncc4)ccc3S(=O)(=O)N([C@@H](C)CO)C[C@H]2C)cc1, Cc1ccc(S(=O)(=O)N(C)C[C@@H]2Oc3cc(C#Cc4ccncc4)ccc3S(=O)(=O)N([C@H](C)CO)C[C@H]2C)cc1, C[C@H]1CN([C@@H](C)CO)S(=O)(=O)c2ccc(C3=CCCC3)cc2O[C@@H]1CN(C)C, C[C@@H]1CN([C@@H](C)CO)S(=O)(=O)c2ccc(C3=CCCCC3)cc2O[C@H]1CN(C)C, COc1ccc(S(=O)(=O)N(C)C[C@@H]2Oc3cc(C#CC4CC4)ccc3S(=O)(=O)N([C@H](C)CO)C[C@H]2C)cc1, Cc1ccc(S(=O)(=O)N(C)C[C@H]2Oc3cc(C#Cc4ccncc4)ccc3S(=O)(=O)N([C@H](C)CO)C[C@H]2C)cc1, COc1ccc(S(=O)(=O)N(Cc2cc3ccc(OC)cc3[nH]c2=O)CC2COCCO2)cc1 (stereo not drawn), Cn1c2c(c(=O)n(C)c1=O)C(c1cccc(F)c1)C(C#N)=C(N)O2 (stereo not drawn), Cc1ccc(S(=O)(=O)N(C)C[C@H]2Oc3ccc(NC(=O)CCC(F)(F)F)cc3C(=O)N([C@H](C)CO)C[C@@H]2C)cc1, CCOC(=O)c1ccc(N2C(=O)CC(N3CCC(O)(c4ccc(Br)cc4)CC3)C2=O)cc1 (stereo not drawn), Cn1ncc2c(O/N=C(\N)c3ccc(C(F)(F)F)cc3)ncnc21, CC(C)OC(=O)CSc1nc2cccnc2n1-c1ccc(F)cc1, CCOC(=O)CSc1nc2cc3c(cc2cc1C#N)OCCO3, O=C(/C=C/c1ccc(F)cc1)NNC(=O)CCN1CCN(Cc2ccccc2)CC1, Cc1[nH]c(=O)c(C(=O)/C=C/c2ccccc2)c2c1CCCC2, CC(=O)N1CCN(C(C)=O)C1c1ccccc1, O=S(=O)(Nc1ccccn1)c1ccc(-n2cccn2)cc1, CC1CCN(C(=O)COC(=O)c2ccc(Br)o2)CC1, COc1ccc(OC)c(CNS(=O)(=O)c2cc(-c3cc(C)no3)ccc2OC)c1, CCOc1ccc(S(=O)(=O)N(C)c2ccc(OCC(=O)N3c4ccc(C)cc4C4CN(C)CCC43)cc2)cc1 (stereo not drawn), CN(C[C@H]1N[C@@H](CO)[C@@H]1c1ccc(C2=CCCC2)cc1)C(=O)c1ccc(F)cc1, CN1OC[C@@H]2CN(S(=O)(=O)c3cccc4ccccc34)[C@H](c3ccc(N4CCCCC4)cc3)C[C@@H]21, Cc1cc(C)nc(N2CCC(C(=O)NCc3ccco3)CC2)n1, CC(C)CC(OC(=O)c1cccs1)C(=O)NCc1ccco1 (stereo not drawn), Cc1ccc(C)n1-c1ccc(-c2nnco2)cc1, COc1ccc2c3c([nH]c2c1)[C@@H](CO)N(C(=O)c1ccccc1)CC31CCN(S(=O)(=O)c2cccs2)CC1, COc1ccc2c3c(n(C)c2c1)[C@H](CO)NCC31CCN(Cc2cc(-c3ccccc3)on2)CC1, CCN(CC)Cc1c(O)ccc2c([N+](=O)[O-])c(C)n(-c3ccc(OC)cc3)c12, CCOC(=O)CN1C(=O)C(Sc2n[nH]c(-c3ccc(C)cc3)n2)CCc2ccccc21 (stereo not drawn), O=C1c2ccc(-c3ccc4c(c3)C(=O)N(CCCO)C4=O)cc2C(=O)N1CCCO, CNC[C@H]1Oc2ncc(C#CC3CCCCC3)cc2C(=O)N([C@H](C)CO)C[C@H]1C, O=C(Cn1cnc2c(nnn2Cc2ccc(Cl)cc2)c1=O)c1ccccc1, COc1cccc(OCc2nnc(SCC(=O)OCc3ccccc3)o2)c1, COc1ccc(CN(C)C[C@@H]2Oc3ccc(NS(=O)(=O)c4c(C)noc4C)cc3C(=O)N([C@H](C)CO)C[C@H]2C)cc1, Cc1cc(C)cc(N(CC(=O)Nc2c(C)n(C)n(-c3ccccc3)c2=O)S(C)(=O)=O)c1, C[C@@H]1CN([C@H](C)CO)C(=O)CCCn2nncc2CO[C@H]1CN(C)S(=O)(=O)c1cn(C)cn1, CN(Cc1ccccc1)C(=O)c1ccc2c(c1)NC(=O)C(N1CCOCC1)S2 (stereo not drawn), CCCOc1ccccc1C1C(C(=O)OC)=CN(C(C)C)C=C1C(=O)OC, CN(c1cccc(NS(=O)(=O)c2cccs2)c1)S(C)(=O)=O, CC(=O)c1ccccc1-c1csc2ncnc(Sc3nnnn3C)c12, CCn1c(CNc2ccc(C)cc2)nnc1SCC(N)=O, Cc1[nH]nc2ncc(C(=O)c3ccccc3O)cc12, Cn1c(SCc2ccon2)nc2ccccc2c1=O, CNC[C@@H]1OCCCC[C@H](C)Oc2ccc(NS(=O)(=O)c3cccs3)cc2C(=O)N([C@H](C)CO)C[C@@H]1C, Cc1noc(C)c1NC(=O)N(C)C[C@@H]1OCCCC[C@@H](C)Oc2ccc(N(C)C)cc2C(=O)N([C@@H](C)CO)C[C@H]1C, CCCOc1ccc(/C=C/C(=O)O)cc1OC, COc1ccc(C(=C(CC(=O)O)C(=O)OC(C)(C)C)c2cc(OC)c(OC)c(OC)c2)cc1OC, CN(C)C(=O)C[C@H]1CC[C@H](NC(=O)C2CCC2)[C@@H](CO)O1, COc1ccc2cc3c(N)nn(C(=O)c4ccccc4Cl)c3nc2c1, CCc1c(C)nc(SCC(=O)Nc2ccc3c(c2)OCCO3)[nH]c1=O, COc1ccc(NCc2nnc(SCC(=O)Nc3cc(C)cc(C)c3)o2)cc1, CCN1C(=O)c2cccc3c(S(=O)(=O)Nc4ccccn4)ccc1c23, Cc1ccc(O)c(NC(=O)c2ccc3c(c2)C(=O)N(CC(C)C)C3=O)c1, CCN1CCN(C(=O)c2c(-c3c(F)cccc3Cl)noc2C)CC1, C[C@H](CO)N1C[C@H](C)[C@H](CN(C)C(=O)NC2CCCCC2)Oc2cc(C#Cc3ccc(F)cc3)ccc2S1(=O)=O, Nc1ccccc1-c1ccn[nH]1, CC1=NN(C(=O)c2ccc(C)cc2)C(O)(C(F)(F)OC(F)(F)F)C1 (stereo not drawn), O=C(c1ccco1)N1N=C(c2ccc(Cl)cc2)CC1(O)C(F)(F)F (stereo not drawn), COc1ccc(-c2ccc(CCC(=O)O)n2NC(=O)c2ccc(C(C)(C)C)cc2)cc1, COc1ccc(C(C)(O)c2nc(-c3cccc(O)c3)cs2)cc1 (stereo not drawn), O=C(Nc1ccc(F)cc1)N[C@H]1C=C[C@H](CC(=O)N2CCCCC2)O[C@H]1CO, CCSc1ccccc1C(=O)NCCCn1ccnc1, COc1cccc(-c2cc(C(=O)NCCCn3ccnc3)no2)c1, Cc1ccccc1-c1nc(C(=O)NCC2CCCO2)cc2c1[nH]c1ccccc12 (stereo not drawn), C[C@@H]1CN([C@@H](C)CO)S(=O)(=O)c2ccc(-c3ccc(F)cc3)cc2O[C@H]1CN(C)C(=O)C1CCCCC1, C#CCN(C[C@@H]1[C@@H](OC(=O)NC2CCCC2)[C@@H](OC(=O)NC2CCCC2)Cn2c(=O)ccc(=O)n21)S(=O)(=O)c1ccc(C)cc1, O=C1N(Cc2ccccc2)Cc2ccccc2[C@@H]2OC(c3ccc(OCCCO)cc3)=N[C@]12Cc1ccccc1, CCCC#Cc1ccc2c(c1)O[C@@H](CN(C)C(=O)C1CC1)[C@@H](C)CN([C@@H](C)CO)S2(=O)=O, COC(c1ccccc1)c1nnc(CCC(=O)N(C)C(C2CC2)C2CC2)o1 (stereo not drawn), COCC(=O)NCc1nc2ccccc2n1Cc1ccccc1F, COCCNC(=O)C(c1ccc(F)cc1)N(Cc1ccco1)C(=O)CCC(=O)Nc1nccs1 (stereo not drawn), COc1ccc2cc3cc(C(=O)NCc4cccs4)oc3nc2c1, CCCCn1nc(NC(=O)c2cccs2)c2cc3ccccc3nc21, CN(C)c1ccc(C(=O)NC2(N3CCC3=O)CCCC2)cc1, CCOC(=O)N1CCN(C(=O)c2cc(Cl)c(Cl)cc2C(=O)O)CC1, Clc1ccc(CSc2nnc(-c3cccnc3)n2Cc2ccco2)c(Cl)c1, CCOC(=O)C1=C(C)N=c2s/c(=C\c3cccc(OCC(=O)O)c3)c(=O)n2C1c1ccccc1OC (stereo not drawn), Cc1noc(C)c1S(=O)(=O)Nc1cccc2c1O[C@@H](CN(C)Cc1ccncc1)[C@@H](C)CN([C@@H](C)CO)C2=O, C[C@H](CO)N1C[C@H](C)[C@H](CN(C)Cc2ccc(C(=O)Nc3ccccc3N)cc2)Oc2c(NC(=O)c3cnccn3)cccc2C1=O, C[C@@H]1CN([C@H](C)CO)C(=O)c2cc(NS(=O)(=O)c3ccc(F)cc3)ccc2O[C@H]1CN(C)Cc1ccc(C(F)(F)F)cc1, Cc1noc(C)c1NC(=O)Nc1cccc2c1O[C@H](CN(C)Cc1ccc(Oc3ccccc3)cc1)[C@H](C)CN([C@@H](C)CO)C2=O, C[C@H]1CN([C@@H](C)CO)C(=O)c2cccc(NC(=O)C3CCCCC3)c2O[C@H]1CN(C)Cc1ccc(C(=O)Nc2ccccc2N)cc1, COc1ccc(CN(C)C[C@H]2Oc3c(NC(=O)CCCCCC(=O)Nc4ccccc4N)cccc3C(=O)N([C@H](C)CO)C[C@@H]2C)cc1, C[C@H](CO)N1C[C@H](C)[C@@H](CN(C)Cc2ccc(C(F)(F)F)cc2)Oc2ccc(NS(=O)(=O)c3ccc(F)cc3)cc2C1=O, C[C@@H]1CN([C@H](C)CO)C(=O)c2cc(NC(=O)Cc3ccccc3)ccc2O[C@@H]1CN(C)Cc1ccncc1
